Data published in PubChem BioAssay (Tox21).
Inconclusive results are not listed. Calls of active or inactive are those of the source. Unless noted, calls follow the shape of the dose curve; as a rule, active = well fitted curve in the direction sought with a large enough effect in the repeat runs; inconclusive = weak or mixed curves; inactive = no such curve, though single readings can be large; an effect the other way counts as inactive or inconclusive.

Legend:
[1] = qHTS assay for small molecules that induce genotoxicity in human embryonic kidney cells expressing luciferase-tagged ATAD5 (AID 651632); also: nearly all actives have a fitted effect of over 15% in size
In short: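 Luminescence read-out: after 16 hr compound exposure at 37C, ATAD5-luciferase HEK293T cells received Amplite, 30 min RT, then CCD imaging. A rise in signal marks genotoxic stress.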

[2] = qHTS assay for small molecules that induce genotoxicity in human embryonic kidney cells expressing luciferase-tagged ATAD5 - cell viability (AID 651634; calls by dose curve; also: nearly all actives have a fitted effect of over 25% in size)
In short: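 HEK293T ATAD5-luc cells, 2,000/well; compound 15.5 hr, 37C/5% CO2; CellTiter-Fluor 30 min, 37C; fluorescence read.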

[3] = qHTS assay to test for compound auto fluorescence at 590 nm (red) in HepG2 cells (AID 720674)
In short: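 1 hr compound incubation on HepG2 cells, 37 C, 5% CO2; plate read ex 540 nm / em 590 nm; intensities reported as Rose Bengal sodium equivalents.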

[4] = qHTS assay to test for compound auto fluorescence at 535 nm (green) in HepG2 cells (AID 720675)
[5] = qHTS assay to test for compound auto fluorescence at 590 nm (red) in HEK293 cells (AID 720679)
In short: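 Intensity at 540nm excitation and 590nm emission is reported as Rose Bengal sodium-equivalent autofluorescence. Measurements followed overnight exposure (37C, 5% CO2) of HEK293 cells, 2,000 per well, to 23 nL compound.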

[6] = qHTS assay to test for compound auto fluorescence at 460 nm (blue) in HEK293 cell free culture (AID 720681)
In short: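 Blue fluorescence (Ex 405/Em 460 nm, triamterene-equivalent) was read immediately after pin transfer of compound or DMSO into medium (DMEM, 10% FBS) without cells.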

[7] = qHTS assay to test for compound auto fluorescence at 535 nm (green) in HEK293 cell free culture (AID 720682)
In short: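 Green-channel intensity (Ex/Em 485/535 nm) was recorded from compound-treated wells containing only DMEM with 10% FBS. Fluorescein provided the equivalency standard.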

[8] = qHTS assay to test for compound auto fluorescence at 590 nm (red) in HepG2 cell free culture (AID 720684)
In short: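 Cell-free; medium MEM + 10% FBS; compound or DMSO added by pintool; read Ex 540/Em 590 nm; Rose Bengal sodium as red reference fluorophore.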

[9] = qHTS assay to test for compound auto fluorescence at 460 nm (blue) in HepG2 cell free culture (AID 720685)
In short: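 Cell-free plates of MEM plus 10% FBS received 23 nL compound or DMSO vehicle; blue-channel (405/460 nm) intensity scored against triamterene as reference fluorophore.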

[10] = qHTS assay to test for compound auto fluorescence at 535 nm (green) in HepG2 cell free culture (AID 720686)
[11] = qHTS assay to test for compound auto fluorescence at 460 nm (blue) in HepG2 cells (AID 720687)
In short: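 Blue-channel autofluorescence (Ex/Em 405/460 nm, triamterene-equivalent) was measured after 1 hr compound exposure at 37 C, 5% CO2. Cells were HepG2, plated overnight at 37 C in MEM plus 10% FBS.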

[12] = qHTS assay to identify small molecule antagonists of the estrogen receptor alpha (ER-alpha) signaling pathway - cell viability counter screen (AID 743074; calls by dose curve;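 also: HEK293 cells carrying ER-alpha-UAS-bla reporter stimulated with 17beta-estradiol; nearly all actives have a fitted effect of over 45% in size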)
[13] = qHTS assay to identify small molecule antagonists of the estrogen receptor alpha (ER-alpha) signaling pathway using the BG1 cell line - cell viability counter screen (AID 743081);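 also: compound given together with 17beta-estradiol as the ER stimulus; series mostly up to about 70 µM; nearly all actives have a fitted effect of over 45% in size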
Aromatase (Homo sapiens) = Aromatase (Homo sapiens) (UniProt P11511); test: qHTS assay to identify aromatase inhibitors (AID 743083); also: series mostly up to about 70 µM; nearly all actives have a fitted effect of over 55% in size
Chain of Aromatase (Homo sapiens) (P11511 whole entry, looked up): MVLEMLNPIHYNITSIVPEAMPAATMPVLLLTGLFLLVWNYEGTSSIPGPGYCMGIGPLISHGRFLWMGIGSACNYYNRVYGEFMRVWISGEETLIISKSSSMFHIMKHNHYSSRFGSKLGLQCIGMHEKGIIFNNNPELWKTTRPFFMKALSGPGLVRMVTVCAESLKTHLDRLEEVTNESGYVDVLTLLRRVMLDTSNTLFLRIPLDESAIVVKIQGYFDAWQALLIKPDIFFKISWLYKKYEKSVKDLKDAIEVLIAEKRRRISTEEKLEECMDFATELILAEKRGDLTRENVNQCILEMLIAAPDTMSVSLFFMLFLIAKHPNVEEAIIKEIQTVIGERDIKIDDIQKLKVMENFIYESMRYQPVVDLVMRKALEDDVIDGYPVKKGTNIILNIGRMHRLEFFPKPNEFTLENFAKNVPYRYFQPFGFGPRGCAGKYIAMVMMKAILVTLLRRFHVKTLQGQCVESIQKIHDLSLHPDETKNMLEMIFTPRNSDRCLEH

[14] = qHTS assay to identify aromatase inhibitors - cell viability counter screen (AID 743084);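 also: cells stimulated with testosterone during compound exposure; nearly all actives have a fitted effect of over 55% in size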
[15] = biological target: Aryl hydrocarbon receptor (Homo sapiens) (UniProt P35869); test: qHTS assay to identify small molecule that activate the aryl hydrocarbon receptor (AhR) signaling pathway (AID 743085);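 also: HG2L7.5c1 human HepG2 liver cells with stably integrated DRE-driven firefly reporter; series mostly up to about 70 µM; nearly all actives have a fitted effect of over 15% in size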
Chain of Aryl hydrocarbon receptor (Homo sapiens) (P35869 whole entry, looked up): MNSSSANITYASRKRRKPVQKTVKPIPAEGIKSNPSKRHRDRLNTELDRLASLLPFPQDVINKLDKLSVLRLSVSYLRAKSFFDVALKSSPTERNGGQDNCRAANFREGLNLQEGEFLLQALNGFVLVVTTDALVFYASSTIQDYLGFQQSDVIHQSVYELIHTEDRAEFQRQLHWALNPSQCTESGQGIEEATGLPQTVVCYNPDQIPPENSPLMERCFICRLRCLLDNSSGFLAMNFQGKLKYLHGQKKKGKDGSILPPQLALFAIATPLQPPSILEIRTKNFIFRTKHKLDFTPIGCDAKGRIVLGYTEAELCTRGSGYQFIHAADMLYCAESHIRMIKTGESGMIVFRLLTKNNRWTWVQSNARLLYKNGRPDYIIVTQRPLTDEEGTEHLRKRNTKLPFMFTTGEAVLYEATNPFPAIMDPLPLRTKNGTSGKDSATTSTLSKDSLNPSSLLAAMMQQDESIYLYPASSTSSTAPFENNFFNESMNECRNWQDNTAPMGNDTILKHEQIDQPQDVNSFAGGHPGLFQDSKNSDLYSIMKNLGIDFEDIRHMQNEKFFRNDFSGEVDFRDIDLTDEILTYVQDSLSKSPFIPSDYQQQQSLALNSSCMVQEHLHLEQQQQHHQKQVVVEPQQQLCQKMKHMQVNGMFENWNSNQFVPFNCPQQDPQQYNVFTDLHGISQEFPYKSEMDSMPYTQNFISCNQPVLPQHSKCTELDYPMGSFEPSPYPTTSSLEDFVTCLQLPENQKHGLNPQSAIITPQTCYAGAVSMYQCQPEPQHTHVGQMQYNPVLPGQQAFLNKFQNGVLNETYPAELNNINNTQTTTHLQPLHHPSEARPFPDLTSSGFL
In short: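 AhR agonist activity is inferred from enhanced light output of a DRE-controlled firefly luciferase reporter in HepG2 cells, measured with ONE-Glo following 24 h treatment at 37C.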

[16] = qHTS assay to identify small molecule that activate the aryl hydrocarbon receptor (AhR) signaling pathway - cell viability counter screen (AID 743086);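 also: HepG2 liver cells carrying the AhR DRE luciferase reporter; series mostly up to about 70 µM; nearly all actives have a fitted effect of over 45% in size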
In short: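 Cytotoxicity counter screen: CellTiter-Fluor signal (30 min, 37 C) in 4000 HepG2 cells/well carrying the DRE-luciferase reporter, following 24 h compound exposure at 37 C.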

[17] = qHTS assay to identify small molecule phospholipidosis (PLD) inducers (AID 1259344; active = well fitted curve in the direction sought with a large enough effect; an effect the other way counts as inactive or inconclusive)
In short: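 Phospholipid accumulation was scored by imaging: fixed, Hoechst-counterstained HepG2 cells stained with LipidTOX Red after 24 h compound exposure at 37 C. Read-outs were pit count and pit intensity per well or per cell, with amiodarone and DMSO controls.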

[18] = biological target: Nuclear receptor subfamily 1 group I member 2 (Rattus norvegicus) (UniProt Q9R1A7); test: Rat pregnane X receptor (rPXR) activation by small molecules, qHTS assay (AID 1346983); conditions: rPXR luciferase reporter cells, One-Glo luminescence, 24 h; max activation: hits give high values; also: nearly all actives have a fitted effect of over 20% in size
Chain of Nuclear receptor subfamily 1 group I member 2 (Rattus norvegicus) (Q9R1A7 whole entry, looked up): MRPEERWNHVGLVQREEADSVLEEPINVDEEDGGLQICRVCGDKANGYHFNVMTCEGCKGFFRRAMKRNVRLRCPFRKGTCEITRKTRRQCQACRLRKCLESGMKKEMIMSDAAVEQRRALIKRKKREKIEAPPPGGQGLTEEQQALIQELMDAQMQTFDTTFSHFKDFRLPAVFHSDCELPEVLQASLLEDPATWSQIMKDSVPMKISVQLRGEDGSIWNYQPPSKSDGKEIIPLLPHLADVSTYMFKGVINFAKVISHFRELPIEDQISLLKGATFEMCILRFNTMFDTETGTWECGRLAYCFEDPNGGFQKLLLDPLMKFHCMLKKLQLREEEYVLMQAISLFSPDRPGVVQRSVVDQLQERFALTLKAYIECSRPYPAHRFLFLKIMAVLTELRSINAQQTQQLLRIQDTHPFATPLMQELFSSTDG
In short: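 Luminescent readout (One-Glo luciferase, 30 min room temperature) followed 24 hr compound treatment at 37 C of rPXR cells plated 2,000 per well and preincubated 5hr; qHTS format with compounds delivered in DMSO.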

[19] = biological target: Nuclear receptor subfamily 1 group I member 2 (Homo sapiens) (UniProt O75469); test: CYP3A4 induction through human pregnane X receptor (PXR) by small molecules, qHTS assay (AID 1346984); also: nearly all actives have a fitted effect of over 40% in size
In short: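 HepG2-derived DPX-2 line carrying PXR plus a CYP3A4-promoter luciferase reporter; cells plated 5 hr, compound-exposed 24 hr at 37C. CYP3A4 activity probed with 3uM (final) Luciferin-IPA for 3hr, then luciferase read after One-Glo.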
% is scaled to controls: 0 for no effect and ±100 for the full control effect.

[2H]C([2H])([2H])[C@H](N)Cc1ccccc1
inactive: Potency [1] | Potency [2] | outcome [3] | Potency [4] | outcome [5] | Potency [6] | Potency [7] | outcome [8] | Potency [9] | Potency [10] | Potency [11] | Potency [12] | Potency [13] | Potency (Aromatase (Homo sapiens)) | Potency [14] | Potency [15] | Potency [16] | Potency [17] | max activation [18] -6.9% | Potency [19]

C[C@]12CC[C@H](OS(=O)(=O)O)CC1=CC[C@@H]1[C@@H]2CC[C@]2(C)C(=O)CC[C@@H]12
inactive: Potency [1] | Potency [2] | outcome [3] | Potency [4] | outcome [5] | Potency [6] | Potency [7] | outcome [8] | Potency [9] | Potency [10] | Potency [11] | Potency [12] | Potency [13] | Potency (Aromatase (Homo sapiens)) | Potency [14] | Potency [15] | Potency [16] | Potency [17] | max activation [18] -3.4% | Potency [19]

CC(=O)Oc1ccc2c3c1O[C@H]1[C@@H](OC(C)=O)C=C[C@H]4[C@@H](C2)N(C)CC[C@@]341
inactive: Potency [1] | Potency [2] | Potency [4] | outcome [5] | Potency [6] | Potency [7] | outcome [8] | Potency [9] | Potency [10] | Potency [11] | Potency [12] | Potency [13] | Potency (Aromatase (Homo sapiens)) | Potency [14] | Potency [15] | Potency [16] | Potency [17] | max activation [18] 0.899% | Potency [19]

CC(Cc1ccccc1)NC=O (stereo not drawn)
inactive: Potency [1] | Potency [2] | outcome [3] | Potency [4] | outcome [5] | Potency [6] | Potency [7] | outcome [8] | Potency [9] | Potency [10] | Potency [11] | Potency [12] | Potency [13] | Potency (Aromatase (Homo sapiens)) | Potency [14] | Potency [15] | Potency [16] | Potency [17] | max activation [18] 0.0916% | Potency [19]

CNC(=O)OCC[N+](C)(C)C
inactive: Potency [1] | Potency [2] | outcome [3] | Potency [4] | outcome [5] | Potency [6] | Potency [7] | outcome [8] | Potency [9] | Potency [10] | Potency [11] | Potency [12] | Potency [13] | Potency (Aromatase (Homo sapiens)) | Potency [14] | Potency [15] | Potency [16] | Potency [17] | max activation [18] 0.49% | Potency [19]

O=C1CCCCC1CN1CCCCC1 (stereo not drawn)
inactive: Potency [1] | Potency [2] | outcome [3] | Potency [4] | outcome [5] | Potency [6] | Potency [7] | outcome [8] | Potency [9] | Potency [10] | Potency [11] | Potency [12] | Potency [13] | Potency (Aromatase (Homo sapiens)) | Potency [14] | Potency [15] | Potency [16] | Potency [17] | max activation [18] -4.76% | Potency [19]

C[C@@H]([C@H](O)c1ccccc1)N(C)C
inactive: Potency [1] | Potency [2] | outcome [3] | Potency [4] | outcome [5] | Potency [6] | Potency [7] | outcome [8] | Potency [9] | Potency [10] | Potency [11] | Potency [12] | Potency [13] | Potency (Aromatase (Homo sapiens)) | Potency [14] | Potency [15] | Potency [16] | Potency [17] | max activation [18] -2.62% | Potency [19]

NCC(O)c1cccc(O)c1 (stereo not drawn)
inactive: Potency [1] | Potency [2] | Potency [4] | outcome [5] | Potency [6] | Potency [7] | outcome [8] | Potency [9] | Potency [10] | Potency [11] | Potency [12] | Potency [13] | Potency (Aromatase (Homo sapiens)) | Potency [14] | Potency [15] | Potency [16] | Potency [17] | max activation [18] -2.06% | Potency [19]

CC(N)Cc1ccc(O)cc1 (stereo not drawn)
inactive: Potency [1] | Potency [2] | outcome [3] | Potency [4] | outcome [5] | Potency [6] | Potency [7] | outcome [8] | Potency [9] | Potency [10] | Potency [11] | Potency [12] | Potency [13] | Potency (Aromatase (Homo sapiens)) | Potency [14] | Potency [15] | Potency [16] | Potency [17] | max activation [18] -0.925% | Potency [19]

C[C@]12C=CC(=O)C=C1CC[C@@H]1[C@@H]2CC[C@]2(C)OC(=O)CC[C@@H]12
inactive: Potency [1] | Potency [2] | outcome [3] | Potency [4] | outcome [5] | Potency [6] | Potency [7] | outcome [8] | Potency [9] | Potency [10] | Potency [11] | Potency [12] | Potency [13] | Potency (Aromatase (Homo sapiens)) | Potency [14] | Potency [15] | Potency [16] | Potency [17] | max activation [18] -1.12% | Potency [19]

CN[C@H]1C[C@@H](N)[C@H](O)[C@@H](O[C@@H]2O[C@H](CO)[C@H](O)[C@@H]3OC4(O[C@H]23)O[C@H](C(N)CO)[C@H](O)[C@H](O)[C@H]4O)[C@@H]1O (stereo partly drawn)
inactive: Potency [1] | Potency [2] | outcome [3] | Potency [4] | outcome [5] | Potency [6] | Potency [7] | outcome [8] | Potency [9] | Potency [10] | Potency [11] | Potency [12] | Potency [13] | Potency (Aromatase (Homo sapiens)) | Potency [14] | Potency [15] | Potency [16] | Potency [17] | max activation [18] -3.01% | Potency [19]

CC(=O)OCC(=O)[C@H]1CC[C@H]2[C@@H]3CC[C@H]4C[C@H](O)CC[C@]4(C)[C@H]3C(=O)C[C@]12C
inactive: Potency [1] | Potency [2] | outcome [3] | Potency [4] | outcome [5] | Potency [6] | Potency [7] | outcome [8] | Potency [9] | Potency [10] | Potency [11] | Potency [12] | Potency [13] | Potency (Aromatase (Homo sapiens)) | Potency [14] | Potency [15] | Potency [16] | Potency [17] | max activation [18] -0.613% | Potency [19]
